# In PubChem BioAssay AID602163 (The Scripps Research Institute Molecular Screening Center, 2012):
# Values joined by “and” are separate entries in the source; they are usually repeats but may differ in a detail not shown here. Equal entries are not always repeated. In all, about 360,000 compounds went through this assay and about 1,100 (0.31%) were called active. This excerpt belongs to a sample that is enriched for actives. A number with no mark means an inactive call. Cut-off read from the data, not from the text of the source: active = activation above about 7.5%; inactive = the rest.
# Test system: Methionine sulfoxide reductase A (Bos taurus)
# Assay: activation of methionine sulfoxide reductase A – biochemical, absorbance, bovine, HTS, primary screen (AID 602163);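 note: 0% = vehicle and 100% = reference activator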
# Conditions: purified bovine MsrA, absorbance read-out; at 10.6 µM; stronger effect = higher value
row,Compound,activation
1,Cc1cccc(NC(=O)CSc2nnc(CCCCCNC(=O)OC(C)(C)C)o2)c1C,-0.45%
2,FC(F)(F)c1ccc(-n2cn[nH]c2=S)cc1,4.3%
3,CC1CCC2CCCCC2N1C(=O)c1cc([N+](=O)[O-])cc([N+](=O)[O-])c1 (stereo not drawn),-1.47%
4,CCN(CC)CCCC(C)n1c2nc(=O)[nH]c(=O)c-2nc2cc(Cl)ccc21 (stereo not drawn),11.7% (active)
5,COC(=O)c1ccccc1NC(=O)C1(S(=O)(=O)c2ccc(Cl)cc2)CC1,-4.86%
6,O=C(NCCCN1CCOCC1)c1cnn2c(-c3ccccc3)cc(-c3ccccc3)nc12,0.61%
7,Nc1ccn(C2CC(O)C(CO)O2)c(=O)n1 (stereo not drawn),-1.31%
8,COc1ccc2nc(N3CCCC(O)C3)c(C#N)cc2c1 (stereo not drawn),19.6% (active)
9,O=C(c1ccco1)N1CCN(C(=S)Nc2cc(F)cc(F)c2)CC1,-6.94%
10,Nc1[nH]c(=S)nc2nc(-c3ccccc3)c(-c3ccccc3)nc12,4.05%
11,Nc1c(NCCc2ccccc2)c2ccccc2oc1=O,-3.29%
12,CCCc1c(C)nc2c(Br)cccc2c1Cl,-2.47%
13,Cc1ccc(NC(=O)C2CC2c2ccccc2)cc1 (stereo not drawn),1.6%
14,COc1ccc(CN(C)C(=O)Cc2c[nH]c3ccccc23)c(OC)c1OC,-0.09%
15,O=C(NCc1ccccc1)C1c2ccccc2OCC(=O)N1CCCN1CCOCC1 (stereo not drawn),-2.2%
16,CN1CCN(Cc2c(C(=O)N3CCc4ccccc4C3)nc3ccc(Cl)cn23)CC1,-13%
17,CCC(C)CCN1CCN=C1N(C)C (stereo not drawn),-6.93%
18,CN(C(=O)c1cccc(NC(=O)Cc2ccc(NC(=O)C3CCCN(C(=O)C4CCCC4)C3)cc2)c1)C1CCC1 (stereo not drawn),-1.96%
19,COc1ccccc1NC(=O)C1CCCN1S(=O)(=O)c1ccc(Cl)cc1 (stereo not drawn),-9.31%
20,CN1c2ccc(C=O)c3c(C=O)ccc(c23)N(C)C1(C)C,9.27% (active)
21,CC(NS(=O)(=O)c1ccccc1)c1n[nH]c(=S)n1-c1ccccc1 (stereo not drawn),-0.57%
22,CN(C)S(=O)(=O)c1ccc(NC(=O)COC(=O)c2n[nH]c3ccccc23)cc1,14.2% (active)
23,Cc1ccc(NC(=O)c2cc([N+](=O)[O-])ccc2Cl)c(O)c1,-10%
24,O=C(Cc1ccc(NC(=O)C2CCCN(C(=O)C3CCCCC3)C2)cc1)Nc1cccc(C(=O)N2CCCCC2)c1 (stereo not drawn),8.7% (active)

row,Compound,activation
1,O=C1Oc2ccccc2C(=O)/C1=C/c1ccccc1O,-0.91%
2,CSc1ccc(Cl)c(C(=O)OCC(=O)N2CC(C)OC(C)C2)c1 (stereo not drawn),1.67%
3,NC(=O)c1cc(-c2cccnc2)nc2ccc(Br)cc12,-2.46%
4,CCOC(=O)C1CCN(C(=O)c2cccc(S(=O)(=O)N(CC)c3ccccc3)c2)CC1,-8.63%
5,CC(=O)c1ccc(-n2nnnc2SCC(=O)N2CCN(C(=O)c3ccco3)CC2)cc1,-6.56%
6,CCCCNC(=O)OCCSCCS(=O)(=O)c1ccc(Cl)cc1,-0.48%
7,Cc1ccc(S(=O)(=O)N2CCC(C(=O)N3CCCCCCC3)CC2)cc1,-4.45%
8,O=C(c1ccco1)N1CCN(CCOc2ccccc2)CC1,-3.77%
9,CC(C)CCNC(=O)C1CCC(CNc2c(N3CCC(C)CC3)c(=O)c2=O)CC1 (stereo not drawn),-7.85%
10,O=C(Nc1ccc2c(c1)C(=O)OC2)Nc1cccc2ccccc12,-5.72%
11,CC(C)(C)C(=O)CCN1C(=O)C2(OCCO2)c2ccccc21,10.5% (active)
12,COc1ccccc1-n1c(C)nc2cc(C(=O)NCc3ccc4c(c3)OCO4)ccc21,-1.98%
13,COc1ccccc1CNC(=O)c1cc(-c2cc(F)ccc2OC)n[nH]1,1.13%
14,CCN(C(=O)Cc1nc(N)n[nH]1)C1(C(=O)Nc2ccccc2)CCCCC1,-1.75%
15,COc1ccc(NC(=O)NCc2ccc3c(c2)OCO3)c(OC)c1,-3.53%
16,CC(=O)Nc1ccc(NC(=O)C2CCCN(S(=O)(=O)c3ccc(Cl)cc3)C2)cc1 (stereo not drawn),-1.47%
17,COc1ccc(C2=NN(C(=O)CSc3nc(=O)n4ccc(C)cc4n3)C(c3ccc(C)cc3)C2)cc1 (stereo not drawn),-4.23%
18,CC1(C)SC2C(NC(=O)COc3ccccc3)C(=O)N2C1C(=O)O (stereo not drawn),-2.47% and -3.56%
19,O=C(COC(=O)c1n[nH]c2ccccc12)Nc1ccccc1Br,-2.21%
20,c1ccc(CN=C2Nc3ccccc3CS2)nc1,-3.81%
21,CCc1cc2c(=O)n(-c3ccccc3)c(SCC(=O)O)nc2s1,-3.91%
22,O=C(c1ccco1)N1CCN(Cc2cccc(C(F)(F)F)c2)CC1,7.76% (active)
23,COC(=O)C1CCN(C(=O)COC(=O)c2cc(S(=O)(=O)N3CCOCC3)ccc2C)CC1,-0.23%
24,COc1cc(OC)c(C(=O)NCc2ccc3c(c2)OCO3)cc1OC,9.15% (active)

row,Compound,activation
1,CN(/C(=N/S(=O)(=O)c1cccs1)c1ccccc1)c1ccc(O)cc1,-3.66%
2,Cn1nnnc1SCC(=O)Nc1cccc(S(=O)(=O)N2CCCCC2)c1,-4.48%
3,O=C(O)Cc1ccc(NC(=O)C2CCCCC2C(=O)O)cc1 (stereo not drawn),8.45% (active)
4,Cc1cccc(NC(=O)Cn2c(=O)n(Cc3ccccc3)c(=O)c3c(C)c(C)sc32)c1,-2.33%
5,Cc1cccc(-n2cnc(C(=O)NNC(=S)Nc3ccccc3)c2)n1,-2.6%
6,O=C(O)C1OC(C(=O)O)C2C1C(F)(F)C2(F)F (stereo not drawn),0.7%
7,O=c1c2cc(Br)ccc2nc(-c2cccc(Cl)c2)n1O,8.68% (active)
8,COC(=O)CN1C(=O)C(O)=C(C(C)=O)C1c1ccc([N+](=O)[O-])cc1 (stereo not drawn),8.27% (active)
9,COc1cc(OC)cc(-c2c(C#Cc3ccsc3)c3cc(-c4ccc(SC)cc4)ccc3n2C)c1,-0.65%
10,O=C(O)C1CCCCC1C(=O)Nc1ccc(Cl)cc1 (stereo not drawn),9.28% (active)
11,COc1ccc(/C=C/C2=CC(C)(C)NC(=S)N2)c(OC)c1,-3.37%
12,O=C(Cc1ccc(F)cc1)NC1CCCC1,-5.09%
13,COC(=O)c1c(C)cc(O)c(C)c1O,3.54%
14,CC(=O)C1=C(O)C(=O)N(c2ccc(Br)cc2)C1c1ccc([N+](=O)[O-])cc1 (stereo not drawn),-4.41%
15,Cc1cc(OCc2cc(C(=O)NCc3cc(C(C)C)no3)no2)cc(C)c1Cl,-8.01%
16,CC(C)COC(=O)n1c(=O)oc2ccc(S(=O)(=O)N3CCCCC3)cc21,-0.43%
17,C=C(C)C(=O)O[C@H]1C/C(C)=C\C(=O)/C=C(\C)[C@H](O)[C@@H]2OC(=O)C(=C)[C@@H]21,-5.09%
18,COc1ccc(NC(=O)COC(=O)CNC(=O)C2CCCCC2)cc1,-4.73%
19,CC1=NN(C(=O)Cc2ccc(C)cc2)C(O)(c2cccnc2)C1 (stereo not drawn),0.86%
20,CCCCNC(=O)C1(c2ccc(OC)cc2)CCOCC1,2.44%
21,CC(C)Cn1cnc2c(SCc3ccc(Cl)cc3)nc(N)nc21,-1.84%
22,COc1ccc(C2C(C(C)=O)=C(O)C(=O)N2c2nccs2)cc1 (stereo not drawn),-4.03%
23,COc1ccc(C(CNC(=O)CSc2ccccc2)N2CCOCC2)cc1 (stereo not drawn),-2.38%
24,COc1ccccc1NC(=O)CCN1CCN(c2ccc(Cl)cc2)CC1,-3.09%

row,Compound,activation
1,COc1ccccc1-n1cn[nH]c1=S,9.25% (active)
2,CC1(C)CC(=O)C(C=NCc2cccnc2)=C(O)C1,-1.39%
3,CCOC(=O)[C@H]1Nc2ccc(Cl)cc2[C@@H]2[C@H]1C1CC(c3ccccc31)N2C(=O)OCc1ccccc1 (stereo partly drawn),-4.81%
4,Cn1nnnc1SCC(=O)N1CCN(C(c2ccccc2)c2ccccc2)CC1,-4.74%
5,O=C(NC1CCc2ccccc21)C12CN(Cc3ccccc3)CC1C(c1cccc([N+](=O)[O-])c1)=NO2 (stereo not drawn),-4.81%
6,CCCCCCNC(=O)CSc1nccn1Cc1ccccc1,-3.24%
7,CC1Oc2ccccc2N(Cc2cccnc2)C1=O (stereo not drawn),-2.41%
8,O=S1(=O)C=C(SCCN2CCCC2)c2ccccc21,3.43%
9,COc1ccc(NC(=O)CSc2nnnn2-c2cccc(OC)c2)cc1,-2.59%
10,O=C1C(Sc2cccc(F)c2)=C[C@@]2(O)CC[C@@H](O)[C@]1(Sc1cccc(F)c1)[C@H]2O,11.4% (active)
11,Cc1ccc(C(=O)COC(=O)CCN2C(=O)C3C4CC(C(Br)C4Br)C3C2=O)cc1 (stereo not drawn),-3.01%
12,O=C(NCc1ccccc1)C1c2ccccc2OCC(=O)N1C1CC1 (stereo not drawn),8.21% (active)
13,CCOc1cccc(-n2nnnc2-c2ccc(OC)cc2)c1,15.8% (active)
14,CCOc1ccccc1OCCCNCc1ccccc1,8.23% (active)
15,COc1ccc(S(=O)(=O)NC(=O)C2(C)CCN2C(=O)COc2ccc(Cl)cc2)cc1 (stereo not drawn),-2.84%
16,Cc1cc(=O)oc2c1ccc1ccccc12,-2.71%
17,CC(C)C[C@H]1CNC(=O)C(=O)N1C[C@@H]1CCCN1C[C@H](Cc1ccccc1)N1C[C@H](CC(C)C)N(CC2CCCCCC2)C(=O)C1=O,-1.34%
18,S=c1[nH]nc(NCCc2ccccc2)s1,10.4% (active)
19,COc1cc(C)nc(N2CCCC(C(=O)NCC(C)C)C2)n1 (stereo not drawn),-8.78%
20,CCCNCc1cc(OCC)c(OCC(=O)Nc2ccccc2)cc1Br,-1.95%
21,CN(C(=O)c1cccc(NC(=O)Cc2ccc(NC(=O)C3CCCN(C(=O)C4CC4)C3)cc2)c1)C1CC1 (stereo not drawn),-5.02%
